From PubChem BioAssay AID1275 (Emory University Molecular Libraries Screening Center, 2008) come the findings set out here.

The campaign covered roughly 1,000 compounds. About 160 (16%) were called active. The rule behind the calls is not given here. The list shows a part of the results.

This experiment deals with Neutrophil cytosol factor 1 (Homo sapiens) (UniProt P14598). In words: blockers of ligand binding to p47phox – biochemical, NADPH oxidase regulatory subunit, fluorescence polarization, dose response (AID 1275). Conditions: at 12.5 µM. A general note: Fluorescence polarisation rises when a labelled molecule tumbles more slowly, as on binding a larger partner.
Chain of Neutrophil cytosol factor 1 (Homo sapiens) (P14598 whole entry, looked up): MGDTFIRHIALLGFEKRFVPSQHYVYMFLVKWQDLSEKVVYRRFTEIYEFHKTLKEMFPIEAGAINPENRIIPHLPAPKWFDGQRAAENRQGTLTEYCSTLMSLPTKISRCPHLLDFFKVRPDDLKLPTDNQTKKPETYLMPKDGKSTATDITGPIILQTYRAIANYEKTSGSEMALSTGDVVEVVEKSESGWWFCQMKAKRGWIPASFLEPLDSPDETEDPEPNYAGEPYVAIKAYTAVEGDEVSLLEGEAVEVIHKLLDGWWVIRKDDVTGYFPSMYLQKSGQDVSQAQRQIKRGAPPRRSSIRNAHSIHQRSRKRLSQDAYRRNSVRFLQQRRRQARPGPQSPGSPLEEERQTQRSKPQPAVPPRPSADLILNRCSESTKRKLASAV
Regarding `O=C1NC(=O)N(Cc2ccc(F)cc2)C(=O)/C1=C\c1ccc(N2CCCC2)cc1`, the percent of control, lower = inhibition was -40.7 (active).
